GPR151 activ: human GPR151 activation; Q8TDV0; PathHunter beta-arrestin GPR151 cells, luminescence; activation, % at 11.2 µM; 1% of 650,000 active; AID 1508602; in the data active = activation above about 4.9%;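 note: 0% = median of compound wells and 100% = cells with positive control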
FBW7 activator: activators of human E3 ligase FBW7; AlphaScreen FBW7–phospho-cyclin E peptide binding, activator screen; normalized activity (activation), % at 26.1 µM; 0.13% of 650,000 active; AID 1259310; in the data active = normalized activity above about 1.9%;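 note: purified mutant Fbw7 with reduced substrate affinity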
MITF inh: inhibitors of human MITF; O75030; AlphaScreen MITF homodimerization, bead proximity signal; inhibition, % at 2.6 µM; 0.91% of 650,000 active; in the data active = inhibition above about 50%;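 note: 0% = vehicle wells with protein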
TEAD-YAP inh: TEAD-YAP interaction inhibition. HEK-TIYL cells, TEAD-Gal4/YAP UAS-luciferase luminescence. inhibition, % at 9.12 µM. 1.4% of 640,000 active. AID 1259422; in the data active = inhibition above about 32%;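 note: 0% = median of test compound wells and 100% = reference inhibitor wells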
MITF confirm: confirmation of human MITF inhibitors | shares compounds with MITF inh | AlphaScreen MITF homodimerization, biotin/His-MITF beads | inhibition, % at 2.6 µM | 16% of 4,700 active | AID 1259372;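 active = inhibition above a cutoff derived from the DMSO control wells, cut at about 28% in these data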;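 note: 0% = MITF dimer wells with DMSO only; inhibitors lower the bead chemiluminescence by keeping MITF from dimerizing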
AlphaScreen DR: counter-screen: compounds optically interfering with AlphaScreen; shares compounds with MITF inh; AlphaScreen optical interference counterscreen, cell-free; IC50, µM; 6% of 480 active; AID 1259373; call rule not given here
AlphaScreen intf2: AlphaScreen optical interference, counter-screen | inhibition, % at 2.6 µM | 7.6% of 4,700 active | shares compounds with MITF inh | LysRS AlphaScreen counterscreen, signal interference, triplicate;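 active = inhibition above a cutoff derived from the DMSO control wells, cut at about 30% in these data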
An asterisk follows results filed as active; / = no result given. Only some compounds are listed: those with a hit (about 3.5% of all), similar ones and a draw of the others.

SMILES	GPR151 activ	FBW7 activator	MITF inh	TEAD-YAP inh	MITF confirm	AlphaScreen intf2	others
Brc1csc(CN2CCN(Cc3ccc4c(c3)OCO4)CC2)c1	-0.4	0.5	61.7*	0.2	9.5	12.6
COc1ccc(CN2CCC(N3CCCC3)CC2)cc1	-0.4	0.4	52.4*	-1.6	3.0	2.6
FC(F)(F)c1cc(-c2cccs2)nc(-n2ccnc2)n1	-0.3	0.2	-2.7	6.7	/	/
CCc1nnc2n1N=C(c1ccc(OC)c(OC)c1)CS2	-0.3	0.0	-13.2	-27.9	/	/
CCOC(=O)CN1CCC(Cn2cnc3ccccc32)CC1	0.3	-0.4	79.2*	16.7	6.9	17.3
O=C(OC1CCCC1=O)c1ccc(S(=O)(=O)N2CCCCC2)cc1 (stereo not given)	-0.5	-0.1	73.9*	-7.2	64.5*	2.2	AlphaScreen DR=>6.64
CC(=O)N1CCc2cc(S(=O)(=O)N3CCCC3)ccc21	-0.5	0.1	7.3	-10.5	/	/
COCCNCCCOc1c(Cl)cc(C)cc1Br	3.2	-0.1	27.2	5.8	/	/
COc1cc(C2C(C#N)=C(N)N(c3c(F)cccc3F)C3=C2C(=O)CCC3)ccc1O (stereo not given)	-0.6	-0.1	-4.0	8.6	/	/
CCCOC(=O)c1ccc(N2C(=O)C3CCC(C)CC3C2=O)cc1 (stereo not given)	-1.0	0.2	20.1	-0.3	/	/
O=C(NC1CC1)c1ccnc(-c2cccs2)c1	-0.4	0.1	65.5*	-15.4	11.5	6.2
COc1ccc(OC)c(CN2CCN(CCCc3ccccc3)CC2)c1	0.9	-0.1	65.7*	0.0	0.5	-3.4
Cc1cc2c(c(=O)[nH]1)C(=O)O/C2=C\c1ccco1	-0.2	-1.2	61.5*	0.2	62.3*	4.9	AlphaScreen DR=>9.3
Clc1ccc(N2CCN(Cc3cccnc3)CC2)cc1	-0.5	-0.1	51.8*	-3.0	-2.3	8.0
CC(C)n1nccc1-c1nnc(NC(=O)c2ccc(Cl)cc2Cl)o1	-0.9	0.0	2.7	11.9	/	/
O=C(NCCO)c1cccc(-c2cccs2)c1	2.6	-0.1	58.9*	1.0	58.9*	1.3	AlphaScreen DR=>8.06
CCOC(=O)C1CCN(Cc2ccc(C(F)(F)F)cc2)CC1	1.0	0.4	51.4*	2.2	-1.2	8.6
COC(=O)C(=O)CC(=O)c1ccc(Cl)s1	-0.4	0.0	-10.8	-1.0	/	/
O=c1[nH]c2ncccc2c(=O)n1Cc1ccc(Cl)cc1	-0.8	0.8	5.8	9.6	/	/
Cn1c(SCC(=O)N(C2CCCCC2)C2CCS(=O)(=O)C2)nnc1C(F)(F)F (stereo not given)	1.2	0.2	1.6	7.8	/	/
COc1ccccc1CN1CCC(N2CCN(c3ccccc3)CC2)CC1	0.3	-0.2	67.5*	-6.3	-5.1	-4.8
CCN(C(=O)Cn1ncc2c1-c1cc(C)ccc1OC2)c1cc(OC)ccc1OC	2.9	0.2	70.5*	10.2	5.5	18.2
Cc1ccc(N=c2c([N+](=O)[O-])nn(-c3cccc(C)c3)n2O)cc1	0.6	-0.8	22.1	2.8	/	/
CCC1CN(Cc2ncc[nH]2)Cc2cc(OC)ccc2O1 (stereo not given)	1.1	0.0	-4.7	4.7	/	/
Cc1cc(-c2ccc(NC(=O)/C=C/C(=O)O)c(C)c2)ccc1NC(=O)/C=C/C(=O)O	-2.3	-0.2	4.3	-7.3	/	/
SMILES	GPR151 activ	FBW7 activator	MITF inh	TEAD-YAP inh	MITF confirm	AlphaScreen intf2	others
CN1CCN(C(=O)CC(C(=O)N2CCc3ccccc32)n2ccnc2)CC1 (stereo not given)	-1.0	0.8	16.7	-7.1	/	/
O=C1CC(c2ccccc2)CC2=C1C(c1ccc(Cl)c(Cl)c1)Nc1ccccc1N2 (stereo not given)	2.8	-0.1	1.7	4.1	/	/
Cc1cc(OCCN2CCC(C)CC2)ccc1[N+](=O)[O-]	-0.1	-0.1	51.9*	-30.5	0.9	7.9
O=C(C1CCCO1)N1CCOc2ccc(CN3CCc4ccccc4C3)cc2C1 (stereo not given)	1.1	-0.1	17.7	4.5	/	/
Fc1ccccc1N1CCN(C2CCN(Cc3ccccc3)CC2)CC1	-1.4	-0.2	48.9	0.8	/	/
O=S(=O)(c1ccc(Br)cc1)n1c(SCc2cccc(F)c2)nc2ccccc21	0.4	0.1	110.0*	-58.3	-11.4	-6.5
Cc1cc(Cl)ccc1OCC(=O)Nc1ncccn1	1.2	-0.2	6.2	-18.6	/	/
